Screen size: about 66,000 compounds; about 960 (1.5%) showed an effect of 50% or more. The sample holds strong results, similar compounds and a random draw of the others, so the mix is not that of the screen.
Test system: Trypanosoma brucei
Assay: Trypanosoma brucei 72 hour study
Format: functional, organism-based
Parameters: scale not given: in the data most compounds retested in dose-response had high values

COc1cccc(CN2C[C@@H]3CC[C@@](O)(c4ccccn4)[C@@H]3C2)c1OC.O=C(O)CC(O)(CC(=O)O)C(=O)O
Percent Effect (30.3 µM, […]): -12.48%

CC(=O)N1[C@H](CN(C)C)C[C@@H]2CN(C(=O)Cc3cccs3)CC[C@@H]21.O=C(O)C(F)(F)F
Percent Effect (30.3 µM, […]): -71.88%

Cn1cccc1C(=O)N[C@H]1CN(Cc2ccoc2)[C@@H]2CCCO[C@H]12.O=C(O)C(F)(F)F
Percent Effect (30.3 µM, […]): -1.992%

Cc1cccc(CN2CCc3ncnc(NC4CCC4)c3CC2)n1.O=C(O)C(F)(F)F.O=C(O)C(F)(F)F
Percent Effect (30 µM, 30.03 µM): -15.74%

Cc1cc(C(=O)N2CC[C@H]3C[C@H](c4ccncn4)O[C@@H]3C2)no1
Percent Effect (30 µM, 30.03 µM): -17.17%

CN(Cc1cccnc1)Cc1cncc2c1CCN(Cc1ccoc1)C2.Cl.Cl.Cl
Percent Effect (30.3 µM, […]): -64.05%

O=C(O)C(F)(F)F.c1cc(CN2C[C@H](OCC3CCOCC3)[C@H]3COC[C@H]32)co1
Percent Effect (30.3 µM, […]): -13.64%

Cc1ccc(S(=O)(=O)N2CC[C@H]3CO[C@H](CN(C)C)[C@H]3C2)cc1.O=C(O)C(F)(F)F
Percent Effect (30 µM, 30.03 µM): -6.145%

Cc1ccc(CN2CCC3(CC2)NC(=O)CC3c2ccncc2)cc1C.O=C(O)C(F)(F)F.O=C(O)C(F)(F)F (configuration not stated)
Percent Effect (30 µM, 30.03 µM): -19.59%

Fc1ccc(-c2nc(CN3CCOC(Cn4cccn4)C3)co2)cc1 (configuration not stated)
Percent Effect (30.3 µM, […]): 15.69%

COc1cc(OC)cc(-c2cc(CN)nc3ccnn23)c1.Cl
Percent Effect (30.3 µM, […]): 0.9349%

Cc1ccc(CN2Cc3ccnn3CC(C(=O)NCC3CC3)C2)o1.O=C(O)C(F)(F)F.O=C(O)C(F)(F)F (configuration not stated)
Percent Effect (30.3 µM, […]): -12.67%

Cc1cccc(-c2noc(CN3CCOC(Cn4cccn4)C3)n2)c1 (configuration not stated)
Percent Effect (30.3 µM, […]): 7.086%

CCCc1nc(NCCCOC)c2c(n1)c(C)nn2CC
Percent Effect (30.3 µM, […]): 88.3%

CCCc1nc(NCCOC)c2c(n1)c(C)nn2CC
Percent Effect (30.3 µM, […]): -10.53%

CCCc1nc(NCCCOCC)c2c(n1)c(C)nn2CC
Percent Effect (30.3 µM, […]): -18.63%

CCOc1ncccc1CNC(=O)NCC(O)c1ccccc1OC (configuration not stated)
Percent Effect (10 µM): -66.27%

COc1c(C)cc(CNCc2ccnc(N3CCOCC3)c2)cc1C.Cl
Percent Effect (30.3 µM, […]): 15.01% | Percent Effect (10 mM, 10 mM as filed; unlikely as a test dose): -23.82%

COc1ccc(CNC(C)c2ccc(Cl)c(Cl)c2)c(OC)c1OC (configuration not stated)
Percent Effect (30 µM, 30.03 µM): 20.68%

Cc1cc2nc(-c3ccccc3)cc(NCC3CCCOC3)n2n1 (configuration not stated)
Percent Effect (30.3 µM, […]): 87.98%

c1ccc(-c2cc(NCCCC3CCOC3)n3nccc3n2)cc1 (configuration not stated)
Percent Effect (30.3 µM, […]): 35.81%

Cc1cc2nc(-c3ccccc3)cc(NCC3CCS(=O)(=O)C3)n2n1 (configuration not stated)
Percent Effect (30.3 µM, […]): 6.285%

COc1cccc(C(NCc2ccc(SC)cc2)c2nccn2C)c1 (configuration not stated)
Percent Effect (10 µM): -34.89%

CCOCC1CN(Cc2cccs2)Cc2nn(C)cc21.O=C(O)C(F)(F)F (configuration not stated)
Percent Effect (30 µM, 30.03 µM): -3.631%

CCN(CC1CN(Cc2nc(C3CC3)no2)CCO1)c1cccnn1 (configuration not stated)
Percent Effect (30 µM, 30.03 µM): 37.04%

Cc1ccc(C(=O)N2CCCC(Nc3ccc(F)cc3)C2)cc1 (configuration not stated)
Percent Effect (30 µM, 30.03 µM): -28.83%

CSc1ccc(C(=O)N2CCCC(Nc3ccc(F)cc3)C2)cc1 (configuration not stated)
Percent Effect (30 µM, 30.03 µM): 63.86%

COC(=O)c1ccc(C(=O)N2CCCC(Nc3ccc(F)cc3)C2)cc1 (configuration not stated)
Percent Effect (30 µM, 30.03 µM): -14.97%

CN(C)C(=O)COC[C@]12COC[C@H]1CN(CCc1ccccc1)C2.O=C(O)C(F)(F)F
Percent Effect (30.3 µM, […]): -48.5%

c1ccc(-c2nnc(CNCC3CCCN3c3cccnn3)o2)cc1 (configuration not stated)
Percent Effect (30 µM, 30.03 µM): -41.79%

CCc1nc(CNCC2CCCN2c2cccnn2)cs1 (configuration not stated)
Percent Effect (30.3 µM, […]): 4.558%

Cc1nc(CNCC2CCCN2c2cccnn2)cs1 (configuration not stated)
Percent Effect (30 µM, 30.03 µM): -9.671%

CCCc1nc(CNCC2CCCN2c2cccnn2)cs1 (configuration not stated)
Percent Effect (30.3 µM, […]): 34.1%

c1ccc(-c2nc(CNCC3CCCN3c3cccnn3)co2)cc1 (configuration not stated)
Percent Effect (30.3 µM, […]): 97.98%

CC(C)CCc1nc(CNCC2CCCN2c2cccnn2)cs1 (configuration not stated)
Percent Effect (30.3 µM, […]): 99.06%

Cc1nc(CN2CCOC(CNc3cccnn3)C2)cs1 (configuration not stated)
Percent Effect (30 µM, 30.03 µM): -27.36%

c1cnnc(N2CCCC2CNCc2csc(-c3ccco3)n2)c1 (configuration not stated)
Percent Effect (30.3 µM, […]): 17.07%

CCc1nc(CN2CCOC(CNc3cccnn3)C2)cs1 (configuration not stated)
Percent Effect (30.3 µM, […]): -0.3167%

CC(C)c1nc(CNCC2CCCN2c2cccnn2)cs1 (configuration not stated)
Percent Effect (30.3 µM, […]): 100.4%

CC(C)c1nc(CN2CCOC(CNc3cccnn3)C2)cs1 (configuration not stated)
Percent Effect (30.3 µM, […]): 100.6%

CN(Cc1coc(-c2ccccc2)n1)CC1CCCN1c1cccnn1 (configuration not stated)
Percent Effect (30 µM, 30.03 µM): -1.174%

Cc1nn(C)c(N2CCOCC2)c1CNC1CCc2cc(F)ccc21.Cl (configuration not stated)
Percent Effect (30.3 µM, […]): 2.572%

O=C(c1ccccn1)N1CCCC(c2cc(C(F)F)n3ncnc3n2)C1 (configuration not stated)
Percent Effect (30.3 µM, […]): -6.514%

CN(C)CCn1c2c(ccc1=O)CCN(C(=O)c1cccs1)CC2.O=C(O)C(F)(F)F
Percent Effect (30.3 µM, […]): -37.11%

CC(C)NC(=O)CC1COC2(CCN(Cc3ccco3)CC2)C1 (configuration not stated)
Percent Effect (30.3 µM, […]): -14.26%

Cn1ccc(C(=O)NC2CCC23CCN(Cc2ccc(F)cc2)CC3)c1.O=C(O)C(F)(F)F (configuration not stated)
Percent Effect (30 µM, 30.03 µM): 3.839%

COCCC(=O)N1CCc2nc(N3CCOCC3)nc(NC(C)C)c2C1
Percent Effect (30.3 µM, […]): -26.7%

CCCN1CCc2nc(N3CCOCC3)nc(NC(C)C)c2C1
Percent Effect (30.3 µM, […]): -24.43%

CC(C)Nc1nc(N2CCCC2)nc2c1CN(S(C)(=O)=O)CC2
Percent Effect (30.3 µM, […]): -6.542%

CC(C)CCN1CCc2nc(N3CCOCC3)nc(NC(C)C)c2C1
Percent Effect (30.3 µM, […]): 99.5%

CC(C)Nc1nc(N2CCCC2)nc2c1CN(C(C)C)CC2
Percent Effect (30 µM, 30.03 µM): 99.66%

CCN1CCc2nc(N3CCOCC3)nc(NC(C)C)c2C1
Percent Effect (30.3 µM, […]): -20.31%

CC(C)Nc1nc(N2CCCC2)nc2c1CN(c1ncc(F)cn1)CC2
Percent Effect (30.3 µM, […]): 99.94%

CCC(C)N1CCc2nc(N3CCCC3)nc(NC(C)C)c2C1 (configuration not stated)
Percent Effect (30.3 µM, […]): 80.67%

CC(C)Nc1nc(N2CCOCC2)nc2c1CN(CC(=O)N(C)C)CC2
Percent Effect (30 µM, 30.03 µM): -12.25%

CC(C)Nc1nc(N2CCCC2)nc2c1CN(C)CC2
Percent Effect (30.3 µM, […]): -8.686%

CC(C)CC(=O)N1CCc2nc(N3CCOCC3)nc(NC(C)C)c2C1
Percent Effect (30 µM, 30.03 µM): 21.8%

CC(C)Nc1nc(N2CCCC2)nc2c1CCN(S(C)(=O)=O)CC2.O=C(O)C(F)(F)F.O=C(O)C(F)(F)F
Percent Effect (30.3 µM, […]): -7.363%

COc1ccc(Oc2cc(CN)ccn2)cc1
Percent Effect (30 µM, 30.03 µM): -27.14%

O=C1N(c2ccsc2)CCC12CCCN(c1ncc(F)cn1)C2 (configuration not stated)
Percent Effect (30.3 µM, […]): 6.515%

CC(C)(C)n1ncc(NCCc2ccccc2C(F)(F)F)c(Cl)c1=O
Percent Effect (30 µM, 30.03 µM): -22.16%

COC(C)(C)C(=O)N1CCC(c2cc(CN(C)C)n(C)n2)CC1.Cl
Percent Effect (30.3 µM, […]): -10.49%

Cc1ccc(CN2Cc3c(cnn3C)C(COCC3CC3)C2)s1 (configuration not stated)
Percent Effect (30 µM, 30.03 µM): 38.62%

CC(C)=CCN1C(=O)[C@H]2CC[C@@H]1CN(C(=O)CCc1nc(Cl)n[nH]1)C2
Percent Effect (30 µM, 30.03 µM): -4.584%

COC(=O)CN1CC2(CCNCC2)COc2ccccc2S1(=O)=O.O=C(O)C(F)(F)F
Percent Effect (30 µM, 30.03 µM): -19.66%

Br.CCOc1ccc(Br)cc1C1CCCN1 (configuration not stated)
Percent Effect (30 µM, 30.03 µM): -44.26%

CC(C)OCCCN(CC(=O)N1CCNCC1)C(=O)c1ccc(F)cc1.O=C(O)C(F)(F)F
Percent Effect (30 µM, 30.03 µM): -6.979%

Cc1nc(CN2CCc3nc(NC(C)C)nc(C)c3C2)cs1
Percent Effect (30 µM, 30.03 µM): 1.176%

CC(C)Nc1nc(N2CCOCC2)nc2c1CN(Cc1ccoc1)CC2
Percent Effect (30 µM, 30.03 µM): 8.067%

Cc1nc(CN2CCc3nc(N4CCCC4)nc(NC(C)C)c3C2)cs1
Percent Effect (30 µM, 30.03 µM): 98.38%

CN(CCOc1ccc(Cl)cc1)Cc1ccc(S(=O)(=O)N(C)C)o1
Percent Effect (30 µM, 30.03 µM): -22.42%

Cn1nc(-c2ccc(Cl)cc2)c(Br)c1C(=O)O
Percent Effect (30 µM, 30.03 µM): -21.18%

Cc1cccc(CN2C(=O)CCC23CCN(C(=O)N2CCCC2)CC3)n1.O=C(O)C(F)(F)F
Percent Effect (30.3 µM, […]): -18.36%

Cc1cc(NCc2ccc(CO)cc2)n2nc(C)cc2n1
Percent Effect (30 µM, 30.03 µM): 21.61%

Cc1cc(NCc2cccnc2)n2nc(C)cc2n1
Percent Effect (30 µM, 30.03 µM): 51.67%

Cc1cc(NCc2ccc(O)cc2)n2nc(C)cc2n1
Percent Effect (30 µM, 30.03 µM): 9.404%

COCCN1CCc2ncnc(-c3ccccc3)c2CC1.O=C(O)C(F)(F)F
Percent Effect (30.3 µM, […]): -87.22%

NC(=O)c1cccc(OCC(=O)NS(=O)(=O)c2ccc3c(c2)CCC3)c1
Percent Effect (30.3 µM, […]): -4.37%

CN(Cc1ccsc1)C(=O)Nc1cccnc1N1CCCC1
Percent Effect (30 µM, 30.03 µM): -52.54%

CCc1ncc(CN(C)C(=O)Nc2cccnc2N2CCCC2)s1
Percent Effect (30 µM, 30.03 µM): 50.09%

CN(Cc1ccco1)C(=O)Nc1cccnc1N1CCCC1
Percent Effect (30.3 µM, […]): 18.63%

O=C(O)C(F)(F)F.O=C(c1cc[nH]n1)N1CCC2(CC1)CC(Oc1cccnc1)CO2 (configuration not stated)
Percent Effect (30 µM, 30.03 µM): -3.949%

COc1ccc(Cl)cc1NCC(=O)NCc1cccnc1OC
Percent Effect (30.3 µM, […]): 74.82% | Percent Effect (10 mM, 10 mM as filed; unlikely as a test dose): -40.14%

COc1ccc(Cl)cc1NCC(=O)NCCNc1ncccn1
Percent Effect (30.3 µM, […]): -3.8% | Percent Effect (10 mM, 10 mM as filed; unlikely as a test dose): -45.51%

COc1cc(CNC(=O)CNc2cc(Cl)ccc2OC)ccn1
Percent Effect (30 µM, 30.03 µM): -27.18%

CS(=O)(=O)NCc1nnc2n1CCN(Cc1cccs1)CC2.O=C(O)C(F)(F)F
Percent Effect (30.3 µM, […]): -150.1%

Cc1ccc(N2CCC3(CC2)COCCN(c2nccs2)C3)nn1.O=C(O)C(F)(F)F.O=C(O)C(F)(F)F
Percent Effect (30 µM, 30.03 µM): -12.93%

Cc1ccc(C(=O)N2CCC3(CC2)COC(COc2ccccn2)C3)o1.O=C(O)C(F)(F)F (configuration not stated)
Percent Effect (30.3 µM, […]): 15.32%

Cc1ccc(C(=O)N2CCC3(CC2)COC(COc2cccnc2)C3)o1.O=C(O)C(F)(F)F (configuration not stated)
Percent Effect (30 µM, 30.03 µM): 51.84%

O=C(c1ccccn1)N1CCC2(CC1)COC(COc1cccnc1)C2 (configuration not stated)
Percent Effect (30 µM, 30.03 µM): 52.19%

CCOCC1CC2(CCN(C(=O)c3ccccn3)CC2)CO1.O=C(O)C(F)(F)F (configuration not stated)
Percent Effect (30.3 µM, […]): 13.92%

CCS(=O)(=O)N1CCC2(CC1)COC(COc1cccnc1)C2.O=C(O)C(F)(F)F (configuration not stated)
Percent Effect (30.3 µM, […]): 1.349%

O=C(O)C(F)(F)F.O=C(c1ccccn1)N1CCC2(CC1)COC(COCC1CC1)C2 (configuration not stated)
Percent Effect (30 µM, 30.03 µM): 39.74%

O=C(O)C(F)(F)F.O=C([C@H]1CCCO1)N1CCCC2(COCCN(c3ccccc3)C2)C1 (some centres not stated)
Percent Effect (30.3 µM, […]): -14.49%

Source: ChEMBL document CHEMBL3988442, “University of Dundee, Small-Polar-MMV Screening Library” (2021)
